Measured values as given in the supplement of paper PMC6555819.

test system: RARb:RXRa (NR concentration 270 nM, RXRa partner concentration 90 nM); test: PBM binding z-score (relative to random genomic background probes); higher = stronger binding; sequences stand for … in GC…GCGATTGACAGCGTAGAATGAAGG
Method in brief: (§1)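 For binding z-scores, the reference was random background probes on custom Agilent 4×180K protein-binding microarrays. These arrays were incubated 1 h with ligand-free nuclear receptor dimers in PBS pH 7.4, 2% milk, 0.02% Triton X-100, 1 mM DTT, 0.2 mg/mL BSA and 0.4 mg/ml salmon testes DNA. Fluorescence was scanned after antibody detection of each partner (one per run) and regression-normalized.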

| Sequence | PBM binding z-score |
| --- | --- |
| CCTTACGGGTCACTCCAGGTTATAGCATCGGAGT | 3.6 |
| TTGCCTAGGTCATGGGCCAGTATACCACGCGAAC | 4.07 |
| TCTTGTAGATCAATGGTTAAGAAAGCCGAAGCCT | -0.236 |
| CCGACTGGGGCATAAGGTTACCCTAAGCCAGCCC | 1.26 |
| CCTTACTGGTCACTCCAGGTTATAGCATCGGAGT | 1.53 |
| ATCTCTAGGTCACCAAGTTCAGTGAATGCCGAAC | 4.82 |
| AGAACGAGGGCAATGAGTTGTTAGCACGGGTGGC | 2.13 |
| GCTGCTACGTCAGGTTGGTCAGCTAACGGGTACG | -0.154 |
| TAGCCTAGGTCAGACCGGGCCAGTATACGCTATA | 3 |
| CCGAGTAGGTTATGGGGCACTCAGGCAACGGTGA | 1.15 |
| GCTTACGGGTCAAAGGTGATAGCATGAATAGAAT | 4.09 |
| CCTACTGGGCCAAACAGGTCATTGATGCCGATAA | 1.68 |
| ATATGTAGGTTATGGGGTCATTCAGTTTGCGCAT | 3.54 |
| ATCGAAAGGTCGTGAGGTTAGTATACAGAAAGGC | 3.99 |
| GCGACTGGGGCAAAGCAGGTTTCCATAAGGTTGG | 0.376 |
| CCTACTAGGCCAAAAAGGTCATTGATGCCGATAA | 4.09 |
| GCTGCTAGGTCAACTGTTGGTCAGCTAAAGCTCG | 4.42 |
| AGAACGAGGGCACGTTGAGTTGATAGCAGAGTAG | 2.42 |
| CGTCCAGGGTCAAAGGTCAGTGAAGAGATGACGG | 5.63 |
| ATCACTAGGTAAAAGTTCAGTGAATCCCGAGGAT | 2.49 |

| Sequence | PBM binding z-score |
| --- | --- |
| CCAGATAGGTGAGAAGGTAACTCAGCCTCGATTA | 0.76 |
| ACTATTAGTTAACTTAGGGCAACCGATACGACGC | 0.959 |
| AGTCAAAGTTAACTAGGTAACGTAAGATTCAGCT | 0.61 |
| TCTTGTAGATCAAGCAGGTTAAGACAGCCTGAGT | 0.151 |
| GCTAGTTGGTAAGTAAAAGGTCACACACCGGTCG | 4.08 |
| CGAACTAGGTCATTGACAGGACAGTGAGTAGTAA | 3.6 |
| TCTTGTAGATCAATAGAGGTCAAGAAAGTGCGCT | 3.26 |
| ACTAACAGGCCAAGTTTGGGTCACTCAAACAAAG | 2.11 |
| TCTATTAGTTGAAGGGCAAACGACGAGTCCGTTT | 1.72 |
| GCTAGGTGGTCAGTAAAAGGTCACACACCGGTCG | 4.34 |
| ATCTCTAGGTAACAAGTACAGTGAAAGAGAGGAC | 0.624 |
| ATCTCTAGGTAAAAGCTCAGTGAATCCCGAGGAT | -0.0301 |
| TTACCAAGGTGCAGGTCGTTGATCCCTCTGTAGA | 0.624 |
| AGACTGAGGTTATACGTAGATCAGGGAAGAAAGT | 1.46 |
| CAAACTAGGTCAGAGGTCAAAGTCGAGCCAACCA | 5.18 |
| GCGCGGAGGACAAGGTCAGAGCTTTGTCCGTAGA | 3.4 |
| TCTCGGAGGACACGAAAGGTCAGGGCTCGACATC | 4.4 |
| TATGCAGGGTCAAAGGCCAGAGTACGAATGTCGA | 4.34 |
| CCTAATGGGCCAAGGTCATTGATCAGTCAAAGCA | 3.59 |
| AGAACGAGGGCACGCGGAGTTGATAGCAGAGTAG | 2.64 |

test system: RARb homodimer (NR concentration 270 nM); test: as above
Method in brief: as §1

| Sequence | PBM binding z-score |
| --- | --- |
| CCTTACGGGTCACTCCAGGTTATAGCATCGGAGT | 3.23 |
| TTGCCTAGGTCATGGGCCAGTATACCACGCGAAC | 3.1 |
| TCTTGTAGATCAATGGTTAAGAAAGCCGAAGCCT | -0.529 |
| CCGACTGGGGCATAAGGTTACCCTAAGCCAGCCC | 1.42 |
| CCTTACTGGTCACTCCAGGTTATAGCATCGGAGT | 1.42 |
| ATCTCTAGGTCACCAAGTTCAGTGAATGCCGAAC | 4.45 |
| AGAACGAGGGCAATGAGTTGTTAGCACGGGTGGC | 0.552 |
| GCTGCTACGTCAGGTTGGTCAGCTAACGGGTACG | -0.00672 |
| TAGCCTAGGTCAGACCGGGCCAGTATACGCTATA | 2.24 |
| CCGAGTAGGTTATGGGGCACTCAGGCAACGGTGA | 0.946 |
| GCTTACGGGTCAAAGGTGATAGCATGAATAGAAT | 2.94 |
| CCTACTGGGCCAAACAGGTCATTGATGCCGATAA | 2.13 |
| ATATGTAGGTTATGGGGTCATTCAGTTTGCGCAT | 4.16 |
| ATCGAAAGGTCGTGAGGTTAGTATACAGAAAGGC | 3.14 |
| GCGACTGGGGCAAAGCAGGTTTCCATAAGGTTGG | -0.0206 |
| CCTACTAGGCCAAAAAGGTCATTGATGCCGATAA | 4.74 |
| GCTGCTAGGTCAACTGTTGGTCAGCTAAAGCTCG | 3.66 |
| AGAACGAGGGCACGTTGAGTTGATAGCAGAGTAG | 1.28 |
| CGTCCAGGGTCAAAGGTCAGTGAAGAGATGACGG | 5.11 |
| ATCACTAGGTAAAAGTTCAGTGAATCCCGAGGAT | 2.5 |

| Sequence | PBM binding z-score |
| --- | --- |
| CCAGATAGGTGAGAAGGTAACTCAGCCTCGATTA | 0.492 |
| ACTATTAGTTAACTTAGGGCAACCGATACGACGC | 0.839 |
| AGTCAAAGTTAACTAGGTAACGTAAGATTCAGCT | -0.331 |
| TCTTGTAGATCAAGCAGGTTAAGACAGCCTGAGT | 0.295 |
| GCTAGTTGGTAAGTAAAAGGTCACACACCGGTCG | 5.2 |
| CGAACTAGGTCATTGACAGGACAGTGAGTAGTAA | 2.57 |
| TCTTGTAGATCAATAGAGGTCAAGAAAGTGCGCT | 4.21 |
| ACTAACAGGCCAAGTTTGGGTCACTCAAACAAAG | 2.55 |
| TCTATTAGTTGAAGGGCAAACGACGAGTCCGTTT | 1.26 |
| GCTAGGTGGTCAGTAAAAGGTCACACACCGGTCG | 5.21 |
| ATCTCTAGGTAACAAGTACAGTGAAAGAGAGGAC | 0.631 |
| ATCTCTAGGTAAAAGCTCAGTGAATCCCGAGGAT | -0.335 |
| TTACCAAGGTGCAGGTCGTTGATCCCTCTGTAGA | 0.634 |
| AGACTGAGGTTATACGTAGATCAGGGAAGAAAGT | 0.864 |
| CAAACTAGGTCAGAGGTCAAAGTCGAGCCAACCA | 5.04 |
| GCGCGGAGGACAAGGTCAGAGCTTTGTCCGTAGA | 2.99 |
| TCTCGGAGGACACGAAAGGTCAGGGCTCGACATC | 4.94 |
| TATGCAGGGTCAAAGGCCAGAGTACGAATGTCGA | 3.43 |
| CCTAATGGGCCAAGGTCATTGATCAGTCAAAGCA | 3.46 |
| AGAACGAGGGCACGCGGAGTTGATAGCAGAGTAG | 1.42 |
